In PubChem BioAssay:
Calls of active or inactive are those of the source. Unless noted, the rule behind the calls is not given here.

Legend:
[1] = test system: Wnt5a (protein binding on small-molecule microarray); experiment: small molecules binding Wnt5a protein – biophysical, small-molecule microarray, 635/667 nm fluorescence, primary screen (AID 1142); settings: 635 nm fluorescence, higher = more signal;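 note: fluorescence read at 667 nm with signal to noise per printed feature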
[2] = ATP-based viability of Huh7 replicon cells – cell-based, CellTiter-Glo luminescence, basal, 48 h, cytotoxicity control for HCV replication inhibitor project, primary screen (AID 1143); settings: higher = more signal, called active from +8 up or from −8 down;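 note: Huh7 hepatoma cells carrying a hepatitis C replication reporter with no stimulus; test concentration not given here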
[3] = Pseudomonas biofilm growth suppression – PAO1 strain, BacTiter-Glo luminescence, LB-PBS, primary screen (AID 1144); settings: P. aeruginosa PAO1 biofilm, 12 h, higher = more signal
[4] = basal CRE-LacZ reporter activity in PC12 – cell-based, unstimulated, primary screen (AID 1145); settings: no forskolin, luminescence, 4.5 h, higher = more signal, called active from +8 up or from −8 down
[5] = forskolin-driven CRE-LacZ activity in PC12 – cell-based, CRE-LacZ reporter, forskolin-stimulated, primary screen (AID 1146); settings: luminescence, 4.5 h, higher = more signal, called active from +8 up or from −8 down;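 note: PC12 cells with 6xCRE LacZ reporter stimulated by forskolin 10 µM; beta-galactosidase reporter signal reflecting CREB driven transcription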
[6] = target: Streptavidin (Streptomyces avidinii) (UniProt P22629); experiment: compounds binding control protein streptavidin – biophysical, small-molecule microarray, 635/667 nm fluorescence, artefact control for SMM compound annotation, primary screen (AID 1147); settings: higher = more signal;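 note: signal reflects streptavidin binding to arrayed compounds as a control protein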
Streptavidin (Streptomyces avidinii), sequence (P22629 whole entry, looked up): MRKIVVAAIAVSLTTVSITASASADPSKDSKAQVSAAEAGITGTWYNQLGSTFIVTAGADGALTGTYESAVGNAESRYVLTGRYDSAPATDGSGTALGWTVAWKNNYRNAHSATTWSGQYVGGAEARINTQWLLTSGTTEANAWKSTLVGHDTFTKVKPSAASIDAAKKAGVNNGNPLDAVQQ

[7] = probe aInhba binding on compound microarray – biochemical, small-molecule microarray, 635/667 nm fluorescence, primary screen (AID 1148); settings: higher = more signal;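 note: score merges 667nm spot fluorescence with signal-to-noise for antibody binding to printed compounds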
[8] = target: Torsin-1A (Homo sapiens) (UniProt O14656); experiment: TOR1A wild-type binding on microarray – cell lysate, small-molecule microarray, lysate, 635/667 nm, primary screen (AID 1149); settings: COS7 hTOR1A-WT lysate, 635 nm fluorescence, higher = more signal
Torsin-1A (Homo sapiens), sequence (O14656 whole entry, looked up): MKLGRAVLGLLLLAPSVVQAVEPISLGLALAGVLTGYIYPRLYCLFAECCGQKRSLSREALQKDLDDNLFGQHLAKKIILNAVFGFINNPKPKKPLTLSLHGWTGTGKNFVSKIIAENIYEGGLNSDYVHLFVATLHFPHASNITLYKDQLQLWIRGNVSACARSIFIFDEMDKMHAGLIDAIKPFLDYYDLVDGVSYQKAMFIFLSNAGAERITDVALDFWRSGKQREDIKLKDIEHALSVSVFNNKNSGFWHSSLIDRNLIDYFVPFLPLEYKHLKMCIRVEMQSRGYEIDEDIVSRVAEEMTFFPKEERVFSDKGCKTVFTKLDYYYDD

[9] = target: Torsin-1A (Homo sapiens) (UniProt O14656); experiment: torsin A mutant lysate binding on microarrays – cell lysate, small-molecule microarray, COS7 lysate, 635/667 nm fluorescence, primary screen (AID 1150); settings: COS7 hTOR1A mutant lysate, 635 nm fluorescence, higher = more signal;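 note: score pools 667 nm emission and signal to noise measuring lysate protein binding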
[10] = test system: Sonic hedgehog protein (Shh); experiment: Sonic hedgehog microarray binding compounds – biochemical, small-molecule microarray, 635/667 nm fluorescence, primary screen (AID 1151); settings: 635 nm fluorescence, higher = more signal;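 note: Shh protein binding to compounds spotted on small-molecule microarray slides; score combines spot fluorescence intensity with signal-to-noise across triplicate slides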

Row | Compound | composite z-score [1] | z-score [2] | z-score [3] | z-score [4] | z-score [5] | composite z-score [6] | composite z-score [7] | composite z-score [8] | composite z-score [9] | composite z-score [10]
1 | C=CC[C@]12N=C(c3ccc(OCCCO)cc3)O[C@H]1c1ccccc1N(CCC)C2=O | 0.587 | -3.39 (inactive) | 0.552 (inactive) | 0.866 (inactive) | -0.743 (inactive) | -0.256 | 0.562 | 0.234 | 0.397 | 1.61
2 | C[N+](C)(C)CCCC[C@@H]1NC(=O)[C@H]2C[C@@H](C(=O)NCCCCCN)[C@@H](c3ccc(O)cc3)N2C1=O | 0.801 | -0.147 (inactive) | 0.69 (inactive) | 1.11 (inactive) | 0.466 (inactive) | 2.29 | 0.228 | 0.926 | 0.6 | 2.17
3 | COC(=O)C(CC#Cc1ccc2c(c1)[C@]1(C(=O)N2)[C@H](C(N)=O)[C@H]2C(=O)O[C@H](c3ccccc3)[C@H](c3ccccc3)N2[C@@H]1c1ccccc1OCCO)C(=O)OC | 0.151 | -6.25 (inactive) | -0.451 (inactive) | 0.362 (inactive) | -0.955 (inactive) | -0.0001 | -0.152 | 0.544 | 1.48 | 1.07
4 | O=C1O[C@H](c2ccccc2)[C@H](c2ccccc2)N2[C@H]1[C@@H](C(=O)Nc1nc3ccccc3s1)[C@]1(C(=O)Nc3ccccc31)[C@H]2c1ccccc1OCCO | -0.023 | -4.68 (inactive) | -0.804 (inactive) | 0.272 (inactive) | 0.519 (inactive) | 1.25 | 0.161 | 0.869 | 1.11 | 0.465
5 | C=CCNC(=O)[C@@H]1[C@H]2C(=O)O[C@H](c3ccccc3)[C@H](c3ccccc3)N2[C@H](c2ccc(O)cc2)[C@@]12C(=O)N(C(=O)OCCOC)c1ccc(C#CCC(C(=O)OC)C(=O)OC)cc12 | 0.259 | -3.02 (inactive) | 0.132 (inactive) | -0.438 (inactive) | 0.416 (inactive) | 0.0198 | 0.0074 | 0.586 | 1.3 | 1.37
6 | COc1ccc([Si](C)(C)[C@H]2[C@H](CC(=O)N3CCC[C@H]3CO)O[C@@]3(C(=O)N(C)c4c(Br)cc(C)cc43)[C@@H]2C)cc1 | 1.55 | -1.11 (inactive) | -0.518 (inactive) | 0.758 (inactive) | 1.09 (inactive) | 3.28 | 0.462 | 2.05 | 1.5 | 1.6
7 | COC(=O)[C@@]1(Cc2ccc(F)cc2)[C@H]2c3cc(C(=O)N4CCCC4)n(C[C@H](O)CO)c3C[C@H]2CN1C(=O)c1ccccc1 | 0.943 | 0.0849 (inactive) | 0.339 (inactive) | 0.0075 (inactive) | -0.101 (inactive) | 1.12 | 0.674 | 0.0277 | 0.332 | -0.545
8 | CN1C(=O)C2C=CC(C(O)c3cccs3)N(N(c3ccccc3)c3ccccc3)C2C1=O (stereo not given) | -0.0276 | 0.114 (inactive) | -0.176 (inactive) | 1.21 (inactive) | -0.324 (inactive) | 0.827 | 0.0422 | 1.75 | 0.0109 | -0.287
9 | OCCCc1cc[n+](Cc2cc3c(cc2Br)OCO3)cc1 | -0.265 | -0.633 (inactive) | 0.0177 (inactive) | -0.374 (inactive) | -0.121 (inactive) | -0.838 | -0.209 | -1.27 | -0.561 | -0.508
10 | [N-]=[N+]=NCc1ccccc1[C@H]1OC(c2ccc(OCCCO)cc2)=N[C@@]1(Cc1ccccc1N=[N+]=[N-])C(N)=O | 0.395 | -1.38 (inactive) | -1.13 (inactive) | 0.0451 (inactive) | -0.697 (inactive) | 1.23 | 0.472 | 1.55 | 0.949 | 0.183
11 | COc1ccc(C(=O)Nc2cccc(CN3C(=O)[C@]4(O[C@H](CC(=O)N(CCO)Cc5ccccc5)[C@@H]([Si](C)(C)c5ccc(OC)cc5)[C@@H]4C)c4ccccc43)c2)cc1 | 0.997 | -4.13 (inactive) | 0.172 (inactive) | 1.72 (inactive) | -1.33 (inactive) | 0.127 | -0.0131 | 0.0401 | 0.395 | 1.48
12 | CCCCC=C[C@@H](NC(=O)C(C)(C)C)c1ccccc1 | 0.5 | -2.89 (inactive) | 0.124 (inactive) | -0.185 (inactive) | 1.67 (inactive) | 0.761 | 0.353 | 0.226 | 0.487 | -0.0371
13 | CS(=O)(=O)CCOC(=O)C1=CC(CCCO)=CC(C2CC2)N(Cc2sc3ccccc3c2Cl)C=C1C(=O)OCCS(C)(=O)=O (stereo not given) | 0.296 | -2.27 (inactive) | -0.15 (inactive) | 2.57 (inactive) | -0.655 (inactive) | 1.41 | 0.523 | 1.15 | 1.48 | 1.41
14 | O=C(NCCN1CCOCC1)[C@@H]1c2ccccc2C(=O)N(CC23CC4CC(CC(C4)C2)C3)[C@H]1c1ccc(CO)cc1 | 0.617 | -2.69 (inactive) | -0.634 (inactive) | 0.441 (inactive) | -0.0639 (inactive) | 1.12 | 0.0542 | 0.51 | 1.47 | 0.506
15 | COCCOC(=O)N1C(=O)[C@@]2(c3cc(C#CCNC(N)=O)ccc31)[C@H](C(=O)N1CCN(c3ncccn3)CC1)[C@H]1C(=O)O[C@H](c3ccccc3)[C@H](c3ccccc3)N1[C@@H]2c1ccc(O)cc1 | -0.546 | -0.375 (inactive) | -1.09 (inactive) | 0.484 (inactive) | -0.26 (inactive) | -1.21 | -0.4 | -0.827 | -0.859 | -0.448
16 | CCOC(=O)C[C@H]1[C@H](OC(=O)c2cc3ccccc3oc2=O)[C@@H](NC(=O)c2ccc(-c3ccccc3)cc2)c2cc(OCCCO)ccc2N1C(=O)Cc1ccc(OC)cc1 | 0.391 | -0.346 (inactive) | -0.301 (inactive) | 0.666 (inactive) | 0.0179 (inactive) | 0.385 | -0.0095 | 0.195 | 0.775 | 0.989
17 | C=C(/C=C\CNS(=O)(=O)c1ccc(C)cc1)[C@H](O)[C@H]1CCCN1S(=O)(=O)c1ccccc1[N+](=O)[O-] | 0.0313 | -4.19 (inactive) | 0.227 (inactive) | 13 (active) | 0.121 (inactive) | -0.0435 | -0.0986 | 0.345 | -0.0414 | 0.17
18 | CC1C2C(CCCO)=CC(C3C(=O)N(C(N)=O)C(=O)C23)N1Cc1cccc(OC(F)(F)F)c1 (stereo not given) | -0.0205 | 0.897 (inactive) | 0.206 (inactive) | -0.233 (inactive) | 0.693 (inactive) | 0.664 | -0.0531 | 0.438 | 0.6 | 0.396
19 | [N-]=[N+]=NCc1ccccc1C[C@@]1(C(N)=O)N=C(c2ccc(OCCCO)cc2)O[C@@H]1c1ccccc1N=[N+]=[N-] | 0.336 | -3.18 (inactive) | 1.33 (inactive) | 1.01 (inactive) | -0.626 (inactive) | 1.31 | -0.145 | 0.369 | 0.409 | -0.455
20 | COc1ccc([Si](C)(C)[C@H]2[C@H](CC(=O)N(CCO)Cc3ccccc3)O[C@@]3(C(=O)N(Cc4ccc(N5C(=O)c6cccc7cccc5c67)cc4)c4ccccc43)[C@@H]2C)cc1 | 0.954 | -4.47 (inactive) | 0.278 (inactive) | 0.353 (inactive) | -0.429 (inactive) | 0.555 | 0.545 | -0.237 | 0.454 | 2.17
21 | O=C1O[C@H](c2ccccc2)[C@H](c2ccccc2)N2[C@H]1[C@@H](C(=O)O)[C@]1(C(=O)Nc3ccccc31)[C@H]2c1ccc(OCCO)cc1 | -0.0515 | 0.234 (inactive) | -0.369 (inactive) | 0.739 (inactive) | 0.727 (inactive) | 1.08 | -0.0468 | 0.658 | -0.283 | 0.98
22 | CC(C)c1ccc(NN2C(C(O)C(C)c3ccccc3)C=CC3C(=O)N(c4ccccc4)C(=O)C32)cc1 (stereo not given) | 0.981 | 0.0469 (inactive) | -0.692 (inactive) | 0.619 (inactive) | 0.939 (inactive) | 2.11 | 0.864 | 0.326 | 1.12 | 0.461
23 | CN(C)CCCCCCNC(=O)[C@@H]1C[C@@H]2C(=O)N[C@@H](CCCC[N+](C)(C)C)C(=O)N2[C@@H]1c1cccc(OCCO)c1 | 0.144 | -0.966 (inactive) | -0.217 (inactive) | -0.805 (inactive) | -0.416 (inactive) | -0.3 | 0.0569 | 0.327 | -0.284 | -0.371
24 | [N-]=[N+]=NCc1ccccc1C[C@@]1(C(=O)NCCN2CCOCC2)N=C(c2ccc(OCCCO)cc2)O[C@@H]1c1ccccc1 | 0.366 | -3.38 (inactive) | 0.505 (inactive) | 2.72 (inactive) | 0.847 (inactive) | 1.11 | 0.302 | 0.271 | 0.57 | 0.34
25 | CC1CC/C=C\[C@H]2OC34C=CCN(CCN5CCOCC5)C(=O)[C@H]3N(C(CO)C(C)C)C(=O)[C@@H]4C2C(=O)O1 (stereo not given in full) | 0.115 | 0.211 (inactive) | 1.52 (inactive) | -0.0778 (inactive) | 0.341 (inactive) | -0.0429 | -0.128 | 1 | -0.05 | 0.795
26 | CC(C)C(=C=CC[C@H](O)c1cccc(OCCO)c1)C[C@H](O)c1ccccn1 | -0.103 | -0.667 (inactive) | -1.06 (inactive) | 2.25 (inactive) | 0.42 (inactive) | -0.502 | -0.0986 | -0.256 | 0.0951 | 1.45
27 | O=C1C2C=CC(C(O)C3CCCCC3)N(Nc3ccccc3F)C2C(=O)N1c1ccccc1 (stereo not given) | 0.442 | -2.88 (inactive) | -0.469 (inactive) | 0.826 (inactive) | -0.904 (inactive) | 1.5 | 0.448 | 0.258 | 1.12 | -0.324
28 | COC(=O)C(CC#Cc1ccc2c(c1)[C@]1(C(=O)N2)[C@H](C(=O)N2CCCCCCC2)[C@H]2C(=O)O[C@H](c3ccccc3)[C@H](c3ccccc3)N2[C@@H]1c1ccc(OCCO)cc1)C(=O)OC | 2.02 | -0.873 (inactive) | 1.02 (inactive) | -0.581 (inactive) | -0.546 (inactive) | 4.12 | 1.97 | 3.57 | 3.65 | 2.05
